Screen size: about 38,000 compounds; about 1,200 (3.2%) showed an effect of 50% or more. The median lay at about -58%. What follows is part of a selection rich in strong results, with near analogues and random picks from the rest.
Test system: Plasmodium falciparum
Assay: Calibr Malaria Delayed Death Assay SOP
Assay type: functional, organism-based
Parameters: scale not given: in the data most compounds retested in dose-response had high values
Settings: concentration 4.99e-06 (unit not given; other assays of the set use mol/L)

In order of rising “Percent Effect” value:
1. CC1CC(NS(=O)(=O)c2ccc(C(F)(F)F)nc2)C1 (configuration not stated)  -159.1%
2. CCC(NC(=O)CNCC(F)(F)F)c1cc(F)ccc1F (configuration not stated)  -157%
3. Cn1cc(C[C@H]2[C@H](O)CCN2Cc2ccc3c(c2)OCO3)cn1  -152.7%
4. N#CCSCCCN1CCN(C(=O)c2ccccc2F)CC1  -147%
5. NC(=O)c1nc(-c2cccc(Cl)c2)oc1N  -143.3%
6. O=c1ncn(-c2ccc(F)cc2)c2ncccc12  -138.9%
7. O=C(C(c1ccccc1)S(=O)(=O)c1ccccc1)N1CCCCC1 (configuration not stated)  -134.4%
8. Cc1ncc2c(n1)CN(Cc1nc(-c3ccco3)oc1C)CC2  -128.1%
9. OCc1cn([C@@H]2c3ccccc3C3(CCNCC3)[C@H]2O)nn1  -123.5%
10. Cc1oc(-c2nc(C#N)c(NC(C)C)o2)cc1S(=O)(=O)N1CCCC1  -121.8%
11. CC(=O)N1[C@H](CN(C)C)C[C@@H]2CN(C(=O)c3cccc(F)c3)CC[C@@H]21.O=C(O)C(F)(F)F  -121.5%
12. O=C(c1cccc2ncccc12)N1CCC(Nc2cccnn2)CC1  -119.6%
13. O=C(c1ccco1)N1CCC2(CCCN(c3ncc(F)cn3)C2)C1 (configuration not stated)  -116%
14. COc1cccc(CN2CCC3(CC2)CCN(c2ncc(F)cn2)C3)c1.O=C(O)C(F)(F)F  -115%
15. CCOC(C)C(=O)Nc1ccnn1-c1ccccc1C (configuration not stated)  -113.5%
16. Fc1ccc(CN2CCC3(CCCN(c4nncs4)C3)C2)cc1.O=C(O)C(F)(F)F (configuration not stated)  -107.3%
17. CN1CCN(C(=O)C2CN(Cc3cc4ccccc4o3)CCN2)CC1 (configuration not stated)  -105.5%
18. CCOc1ccc(Cl)cc1CCNC(=O)Cn1nc(C)ccc1=O  -103.1%
19. O=C(COc1cccc2c1CCC2=O)NCCOc1ccccc1  -101.5%
20. Cn1cc(CN2CCc3ccc(=O)n(Cc4ccncc4)c3CC2)cn1.O=C(O)C(F)(F)F.O=C(O)C(F)(F)F  -100.7%
21. CCn1nccc1CNc1[nH]cnc2nncc1-2  -100.3%
22. Cn1cccc1C(=O)N1C[C@@H](OCc2ccncc2)[C@@H]2OCCC[C@@H]21.O=C(O)C(F)(F)F  -99.03%
23. Fc1cnc(N2CCCC3(CN(Cc4ccccc4)CCO3)C2)nc1.O=C(O)C(F)(F)F (configuration not stated)  -95.68%
24. COCCCN(C)C(=O)c1cccc(Nc2cnccn2)c1  -92.25%
25. O=C1[C@H]2CC[C@H](CN(c3ncnc4ccsc34)C2)N1CC1CC1  -91.86%
26. COc1cc(CNCCn2ccnc2)cc2c1OCO2.Cl  -91.54%
27. O=C(O)C(F)(F)F.O=C(c1ccncc1)N1CCC2(CCCN(c3ncc(F)cn3)C2)C1 (configuration not stated)  -90.51%
28. CCn1nc(C)c(C(=O)NCc2csc(C3CC3)n2)c1C  -85.55%
29. Fc1cnc(N2CCCC3(CN(Cc4cccs4)CCO3)C2)nc1.O=C(O)C(F)(F)F (configuration not stated)  -85.22%
30. COc1nn(C)c2c1CCCN(C(=O)c1cscn1)C2  -85.03%
31. CC(c1cccc(O)c1)N(C)S(N)(=O)=O (configuration not stated)  -84.23%
32. CC(=O)NC(CC(=O)Nc1nc(C)c(C)s1)c1ccccc1 (configuration not stated)  -83.12%
33. CC(C)C(=O)N1CCN(Cc2csc(-c3ncccn3)n2)CC1  -79.45%
34. Cc1csc(C(=O)N2CCCC(c3[nH]ncc3S(C)(=O)=O)C2)c1 (configuration not stated)  -79.4%
35. Cc1cnc(CN(C)C2CCN(Cc3nc4c(F)cccc4[nH]3)C2)o1 (configuration not stated)  -76.29%
36. Cc1cnc(N2C[C@@H]3CN(Cc4ccco4)CCC[C@]3(C(=O)O)C2)nc1.O=C(O)C(F)(F)F  -71.37%
37. CC(C)CCN1CCC2(CCCN(c3nncs3)C2)C1.O=C(O)C(F)(F)F (configuration not stated)  -67.46%
38. COCCCn1ccc(NC(=O)NCCCn2ccnc2)n1  -63.56%
39. CCN1CC2(CC1=O)CN(C(=O)c1ccco1)CCN(C(=O)C(C)C)C2 (configuration not stated)  -62.73%
40. CN(C)CCNCC1COCc2c(-c3ccnn3C)nnn2C1 (configuration not stated)  -61.69%
41. COc1cc(CNc2ccc(C)c(Cl)c2)ccc1OCC(N)=O  -61.06%
42. Cc1cccc(C(C)(C)CNC(=O)CN(C)S(=O)(=O)c2cccnc2)c1  -59.91%
43. CCCNC(=O)c1c(-n2cnnn2)sc2c1CCC2  -55.33%
44. COc1ccc(-c2nc(CNC3CCc4nc(C)nn4C3)no2)cc1 (configuration not stated)  -54.43%
45. CC(c1cccnc1)N(C)S(C)(=O)=O (configuration not stated)  -49.62%
46. COc1cccc(CN2CCC3(CCN(c4ncc(F)cn4)CC3)C2)c1.O=C(O)C(F)(F)F  -47.02%
47. O=C(CN1CCCC1Cn1cncn1)Nc1ccnn1C1CCCC1 (configuration not stated)  -46.57%
48. CCOc1c(F)cccc1C(=O)N(CC)C(C)c1cccnc1 (configuration not stated)  -44.59%
49. CC(NC(=O)NCC1(c2ccc(Cl)cc2)CC1)c1nncn1C (configuration not stated)  -41.57%
50. CCc1nc(C)sc1CN1CC[C@@](O)(C2CC2)[C@H](C)C1  -41.51%
51. Cc1cnc(N2CCC3(CC2)CN(Cc2cccs2)CCO3)nc1.O=C(O)C(F)(F)F.O=C(O)C(F)(F)F  -40.39%
52. COC(=O)[C@@H]1Cc2[nH]cnc2CN1Cc1cc2ccccc2o1  -36.16%
53. Cc1nc(CN2CCN(CCCc3ccccc3)CC2)no1  -34.84%
54. O=C(CN1CCOc2ccc(Cl)cc21)NCCCn1ccnc1  -34.55%
55. COCc1cn([C@@H]2c3ccccc3C3(CCNCC3)[C@H]2O)nn1  -27.47%
56. O=C(NCC(O)c1ccsc1)Nc1cccs1 (configuration not stated)  -26.53%
57. N[C@H]1CN(C(=O)c2cnc3cc(Cl)ccc3c2O)C[C@@H]1C1CC1  -23.25%
58. Cc1nnc(NC(=O)NCCCN2CCC(C(N)=O)CC2)s1  -23.13%
59. O=C(c1ccoc1)N1CCC2(CCCN(c3ncc(F)cn3)C2)C1 (configuration not stated)  -22.39%
60. O=C(O)C(F)(F)F.O=C(O)C(F)(F)F.c1cnc(N2CCOCC3(CCCN(Cc4cccs4)C3)C2)nc1 (configuration not stated)  -21.37%
61. COc1cc(N2C[C@H](C(=O)N3CCCC3)[C@@H]3CCO[C@@H]3C2)ncn1  -18.3%
62. Cc1noc(C)c1CN1CCc2ncnc(-c3cnn(C)c3)c2CC1.O=C(O)C(F)(F)F  -17.12%
63. CN(Cc1noc2c1CCCC2)C(=O)Nc1cccc(S(N)(=O)=O)c1  -16.52%
64. Cc1cc2n(n1)CC(CNCc1ccccc1Cn1cccn1)CN2 (configuration not stated)  -15.62%
65. COc1cc(-c2ccc(F)c3c2OC(CN)C3)cc(OC)c1OC (configuration not stated)  -14%
66. CCNc1ncc(CN(Cc2ccccc2)CC(C)CO)cn1 (configuration not stated)  -11.14%
67. Cc1ccc(-c2nc(CNS(=O)(=O)N(C)C)[nH]c2-c2ccccn2)cc1  -8.879%
68. COc1cc(-c2cc(=O)[nH]cn2)cc(OC)c1OC  -8.244%
69. Cc1nc2c(c(N(C)Cc3ccccc3-n3cccn3)n1)CCNCC2  -7.146%
70. Cc1cc(CN(C)c2nc(-c3ccco3)nc3c2CCN(C)CC3)on1  -7.108%
71. COc1cc(N2CCC3(CCCN(Cc4ccccn4)C3)C2)ncn1.O=C(O)C(F)(F)F (configuration not stated)  -7.04%
72. O=C(O)C(F)(F)F.O=C(O)C(F)(F)F.c1cncc(C2COC3(CCN(Cc4nccs4)CC3)C2)c1 (configuration not stated)  -1.865%
73. CC(C)CN1CCCC2(CCN(c3ccc(C#N)cn3)C2)C1.O=C(O)C(F)(F)F (configuration not stated)  4.981%
74. Fc1cnc(N2CCCC3(CCN(Cc4nccs4)C3)C2)nc1 (configuration not stated)  21.75%
75. CCC(=O)NCC(=O)NC(C)c1ccc(OCCC(C)C)cc1 (configuration not stated)  22.17%
76. N[C@H]1CN(C(=O)c2ccc(Cl)cc2O)C[C@@H]1C1CC1  32.78%
77. Cl.Cl.O[C@@H]1C[C@@](CNCc2cccc(Cl)c2)(COc2cccnc2)C[C@@H]1O  34.26%
78. Cl.Cl.O[C@@H]1C[C@@](CNCc2ccc(F)cc2)(COc2cccnc2)C[C@@H]1O  40.62%
79. Cc1nc2c(c(N(C)CC3Cc4ccccc4CN3C)n1)CCNCC2 (configuration not stated)  41.97%
80. O=C(O)C(F)(F)F.O=C(O)C(F)(F)F.c1csc(CN2CCCC3(COCCN(c4cnccn4)C3)C2)c1 (configuration not stated)  45.61%
81. COCC(C)NCc1nc(-c2ccc(C)cc2)c(-c2ccccn2)[nH]1 (configuration not stated)  45.68%
82. CCOc1ccc(Cl)cc1CNCCCn1ccnc1  51.78%
83. COc1cccnc1-c1ccc(F)c2c1OC(CN)C2 (configuration not stated)  57.41%
84. Cc1cc(Cl)ccc1C(=O)N1C[C@H](C2CC2)[C@@H](N)C1  60.81%
85. O[C@H]1[C@H](n2cc(CN3CCCC3)nn2)c2ccccc2C12CCNCC2  62.81%
86. Fc1cnc(N2CCCC3(CCN(Cc4cccs4)C3)C2)nc1.O=C(O)C(F)(F)F.O=C(O)C(F)(F)F (configuration not stated)  67.75%
87. Cc1cc(CN(C)c2nc(-c3ccccn3)nc3c2CCNCC3)n[nH]1  68.42%
88. Cl.Cl.O[C@@H]1C[C@@](CNCc2ccc(Cl)cc2)(COc2cccnc2)C[C@@H]1O  70.01%
89. CC(C)CN1CCCC2(CCN(c3ccccn3)C2)C1.O=C(O)C(F)(F)F (configuration not stated)  70.33%
90. CC(c1cccc(O)c1)N(C)S(=O)(=O)c1cccnc1 (configuration not stated)  70.34%
91. Fc1cnc(N2CCCC3(CCN(Cc4ccoc4)C3)C2)nc1.O=C(O)C(F)(F)F.O=C(O)C(F)(F)F (configuration not stated)  72.25%
92. O=C(O)C(F)(F)F.c1ccc(N2CCCC3(CCN(Cc4cccs4)C3)C2)nc1 (configuration not stated)  72.7%
93. CC(C)c1ccc(CN2CCC3(CCCN(c4nncs4)C3)C2)cc1.O=C(O)C(F)(F)F (configuration not stated)  73.03%
94. CN(Cc1ccon1)c1nc(-c2ccccn2)nc2c1CCNCC2  75.26%
95. CCN(C(C)c1cccc(O)c1)S(=O)(=O)c1cccnc1 (configuration not stated)  75.64%
96. Fc1cnc(N2CCCC3(CCN(Cc4ccco4)C3)C2)nc1.O=C(O)C(F)(F)F.O=C(O)C(F)(F)F (configuration not stated)  77%
97. CCOc1ccc(CNCCCn2ccnc2)cc1Br  79.67%
98. Clc1ccc(C2(CNC3=NCCN3)CC2)cc1.I  82.97%
99. COc1cc(C)c(-c2ccc(F)c3c2OC(CN)C3)cc1C (configuration not stated)  83.54%
100. Cc1ccc(-c2nc(CNC(C)CCO)[nH]c2-c2ccccn2)cc1 (configuration not stated)  85.22%
101. Cl.Clc1ccc(-c2ccc(C3CNCCO3)nc2)cc1 (configuration not stated)  85.23%
102. COc1ccc(CN2CCC3(CCCN(c4ncc(F)cn4)C3)C2)cc1.O=C(O)C(F)(F)F (configuration not stated)  86.34%

From ChEMBL document CHEMBL3988442, “University of Dundee, Small-Polar-MMV Screening Library” (2021)
